From PubChem BioAssay (NCATS) come the findings set out here.

SMILES strings stand for the structures. Records with an inconclusive call do not appear. Entries that show only a call come without a potency. Activity calls are given as the source filed them. Calls come from the whole dose curve; as a rule, active = well fitted inhibition curve with a large enough effect; inconclusive = small, poorly fitted or top-dose-only effect; inactive = flat fitted curve, though single readings scatter.
Potency is the fitted concentration of half-maximal effect.

This assay relates to Zika virus NS2B-NS3 protease. Briefly: Primary screen GU AMC qHTS for Zika virus inhibitors (AID 1347154). Note: nearly all actives have a fitted effect of over 70% in size. The note with it: Zika NS2B-NS3 unlinked protease, AMC fluorogenic substrate; series mostly up to 54.1 µM. The gist of the method:
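Unlinked Zika NS2B hydrophilic domain/NS3 protease domain noncovalent complex (25 nM final) in 10 mM Tris-HCl pH 8.0, 0.01% Tween 20, with AMC peptide substrate. Fluorescence (ex 340, em 450 nm) change over 15 min, room temperature; percent inhibition fitted to 4-parameter Hill equation.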
A general note: Quantitative high-throughput screening tests each substance at several concentrations.
With `C[C@@]12OC(=O)[C@]1([C@@H](O)[C@@H]1C=CCCC1)NC(=O)[C@H]2CCCl`, the Potency result was “inactive”. In the case of `O=S(=O)(O)C(F)(F)C(F)(F)C(F)(F)C(F)(F)F` it was “inactive”; in that of `O=[N+]([O-])c1c2ccccc2cc2ccccc12`, “inactive”. Take `Cc1nc(-c2ccc(-c3ccc(C(=O)N4CCc5cc6c(cc54)C4(CCN(C)CC4)CO6)cc3)c(C)c2)no1`: the Potency entry was “inactive”. In the case of `C[C@]12CC[C@H](O)CC1=CC[C@H]1[C@H]3CCC(=O)[C@@]3(C)CC[C@@H]12`, the Potency entry was “inactive”.

For `C[C@]12Cc3cn[nH]c3C[C@@H]1CC[C@@H]1[C@H]2CC[C@@]2(C)[C@H]1CC[C@]2(C)O`, the Potency entry is “inactive”.

As to `O=[N+]([O-])c1ccc([As](=O)(O)O)cc1`, the Potency entry was “inactive”. In the case of `CC(C)[C@]12O[C@@H]1[C@@H]1O[C@]13[C@]1(O[C@H]1C[C@@H]1C4=C(CC[C@@]13C)C(=O)OC4)[C@H]2O` it was “inactive”; in that of `COc1ccc2c(c1)[C@]13CCCCC1C(C2)N(C)CC3` (stereo not given in full), “inactive”.

For `C#C[C@]1(O)C=C[C@@H]2[C@@H]3CCC4=CC(=O)CC[C@@H]4[C@H]3CC[C@@]21CC`, the Potency result is “inactive”. As to `CC[C@@]1(O)C(=O)OCc2c1cc1n(c2=O)Cc2cc3ccccc3nc2-1`, the Potency is 2.12 µM (active). In the case of `COc1ccc(C(c2ccc(OC)cc2)C(Cl)(Cl)Cl)cc1` it was “inactive”. In the case of `C[C@H]1CCCC=CC2C[C@H](O)C[C@@H]2[C@H](O)C=CC(=O)O1` (stereo not given in full) it was “inactive”; in that of `CCCCC(CC)COC(=O)c1ccccc1C(=O)OCC(CC)CCCC` (stereo not given), “inactive”; in that of `CC[C@H]1C=CC=CC[C@@H](C)[C@H](O)[C@@](C)(O)C(=O)[C@@H](C)[C@H](O)[C@@H](C)C(=O)[C@@H](C)[C@H](O)[C@@H](C)C=CC(=O)O[C@@H]2[C@@H](C)[C@H](CC1)O[C@]1(CC[C@H](C)[C@H](C[C@@H](C)O)O1)[C@H]2C`, “inactive”.
